PubChem BioAssay AID624267 (The Scripps Research Institute Molecular Screening Center, 2012)
Screen size: about 360,000 compounds; about 1,400 (0.39%) were called active. This excerpt belongs to a sample that is enriched for actives. A number with no mark means an inactive call. No stated cut-off is given here; in the data, active means inhibition above about 21%; inactive means the rest.

target: Receptor-interacting serine/threonine-protein kinase 2 (Homo sapiens) (UniProt O43353); experiment: inhibitors of RIPK2 association with NOD2 – fluorescence, CHO cells, BLA complementation, primary screen (AID 624267); conditions: CHO BLA complementation NOD2-RIPK2, CCF4 ratio; at 4.98 µM; stronger effect = higher value;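 further: 0% = vehicle only and 100% = reference blocker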
Sequence (O43353 whole entry, looked up): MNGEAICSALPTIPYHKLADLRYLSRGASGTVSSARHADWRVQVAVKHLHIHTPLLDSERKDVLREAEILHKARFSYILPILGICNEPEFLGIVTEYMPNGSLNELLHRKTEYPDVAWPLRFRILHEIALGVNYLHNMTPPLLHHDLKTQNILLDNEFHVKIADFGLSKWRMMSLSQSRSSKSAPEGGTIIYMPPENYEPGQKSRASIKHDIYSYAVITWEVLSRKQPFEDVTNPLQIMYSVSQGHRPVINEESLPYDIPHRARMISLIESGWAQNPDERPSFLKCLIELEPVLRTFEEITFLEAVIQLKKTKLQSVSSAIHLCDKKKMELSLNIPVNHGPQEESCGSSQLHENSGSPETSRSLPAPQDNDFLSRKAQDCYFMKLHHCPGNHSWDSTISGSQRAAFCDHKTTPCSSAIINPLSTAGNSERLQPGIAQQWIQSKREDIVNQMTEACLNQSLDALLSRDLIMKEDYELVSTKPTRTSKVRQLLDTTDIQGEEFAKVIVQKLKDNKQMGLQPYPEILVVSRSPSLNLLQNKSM

| SMILES | inhibition |
| --- | --- |
| O=[N+]([O-])c1ccc(Oc2ccc(F)cc2Br)c2ccncc12 | -1.06% |
| Cc1cccc(N2O[C@H]3C=CC2CCCC3)n1 | 9.84% |
| CCOC(=O)C1=C(C)NC2=C(C(=O)CC(C)(C)C2)C1c1ccsc1 (configuration not stated) | 2.36% |
| CN(C)CCCNC(=S)N1CCC(c2nc3ccccc3[nH]2)CC1 | -7.82% |
| CC(NC(=O)c1ccc(S(=O)(=O)Nc2ccccc2)cc1)c1ccc(S(N)(=O)=O)cc1 (configuration not stated) | 3.07% |
| COc1ccc(C)cc1NC(=O)CCS(=O)(=O)c1cccc2nonc12 | 4.16% |
| COc1ccc(C2CC(c3cccs3)=NN2c2nc(C)c(C(C)=O)s2)cc1OC (configuration not stated) | 6.76% |
| COc1ccc(C2CC(c3cccs3)Nc3nnnn32)cc1 (configuration not stated) | -2.81% |
| CNC(=O)n1ccc(C(=O)N2CCCCC2)n1 | 1.22% |
| COc1ccc(NC(C)=O)cc1NC(=O)CN1CCN(C2c3ccccc3-c3ccccc32)CC1 | -1.12% |
| Cc1ccccc1OCCOc1ccc([N+](=O)[O-])cc1/C=N/n1cnnc1 | 7.18% |
| COc1cc(C(O)c2nc(-c3cccc(C(=O)O)c3)cs2)ccc1F (configuration not stated) | -2.31% |
| O=C(Cc1csc(Nc2nc(=S)[nH]c3ccccc23)n1)NCCCN1CCN(c2cccc(Cl)c2)CC1 | 38.1% (active) |
| O=C(CN1C(=O)NC2(CCOc3ccccc32)C1=O)Nc1cccc([N+](=O)[O-])c1 (configuration not stated) | 5.36% |
| Cc1cccc(-n2ncc(Cl)c(Cl)c2=O)c1 | 32.6% (active) |
| CC(OC(=O)CNS(=O)(=O)/C=C/c1ccccc1)C(=O)Nc1ccc(S(=O)(=O)N2CCCC2)cc1 (configuration not stated) | -14.5% |
| O=C(CCNc1n[nH]c(=O)[nH]c1=O)N/N=C\c1ccc(Br)cc1 | -5.19% |
| CN1CCN(CCCNC(=O)c2ccc(/C=C3\Oc4ccccc4N(Cc4ccc(Cl)cc4)C3=O)cc2)CC1 | 33.1% (active) |
| CCN(C(=O)COC(=O)C1CCN(S(=O)(=O)c2ccc(C)c(C)c2)CC1)C1CCS(=O)(=O)C1 (configuration not stated) | -0.71% |
| Cc1cc(C)c(C)c(S(=O)(=O)Nc2ccc(O)cc2)c1C | -7.06% |
| CC(C)(C)NC(=O)COC(=O)c1cc(Br)ccc1Cl | -6.13% |
| CCO[C@@H]1OC(C(N)=O)=C[C@H](c2ccc(Br)cc2)[C@H]1CCCO | -17.7% |

| SMILES | inhibition |
| --- | --- |
| CCOC(=O)Cc1c(C)nc2c(C#N)c(C)nn2c1C | 1.59% |
| O=C(CN1CCN(S(=O)(=O)c2ccc(F)cc2)CC1)NC1CC1 | 0.22% |
| Cc1cccc(COc2ccccc2/C=N/Nc2ccc([N+](=O)[O-])cc2)c1 | 31.1% (active) |
| COc1ccc(CCNS(=O)(=O)c2ccc(F)cc2)cc1OC | -9.46% |
| COc1cccc2sc(N(CCCN(C)C)C(=O)CCS(=O)(=O)c3ccccc3)nc12 | 31.7% (active) |
| Cc1ccc(S(=O)(=O)N2CCN(C(=O)c3cc(S(=O)(=O)N4CCOCC4)ccc3F)CC2)cc1 | -18.2% |
| CCOC(=O)c1c(NC(=O)C2CCN(S(=O)(=O)c3ccc(Cl)cc3)CC2)sc2c1CCCC2 | 4.57% |
| O=C(CNc1ccccc1N1CCCC1=O)Nc1cc(Cl)ccc1-n1cncn1 | 4.89% |
| CN(C)/C=C(/C(=O)c1ccccc1)S(=O)(=O)c1ccc(Cl)cc1 | 10.5% |
| O=S(=O)(Nc1ccccn1)c1cccc(S(=O)(=O)c2ccc(Cl)cc2)c1 | -8.24% |
| CCOC(=O)C1=C(c2ccccc2)NC(=O)NC1c1cc(OCC)c(O)c([N+](=O)[O-])c1 (configuration not stated) | 6.34% |
| O=C(CSc1ncn[nH]1)Nc1nc(-c2cccc([N+](=O)[O-])c2)cs1 | 21.5% (active) |
| CCc1ccc(OC2(C)CCN(CCOc3ccc(C)cc3)C2)cc1 (configuration not stated) | 0.79% |
| O=C1c2cccc3c([N+](=O)[O-])ccc(c23)C(=O)N1CC1CCCO1 (configuration not stated) | 80.1% (active) |
| C[C@H]1CN([C@@H](C)CO)C(=O)Cc2cc(NC(=O)Cc3ccccc3)ccc2O[C@H]1CN(C)S(=O)(=O)c1cccs1 | -4.34% |
| Cc1ccc(S(=O)(=O)N2CCN=C2SCc2c(F)cccc2Cl)cc1 | 4.62% |
| Cc1cc(C)n2nc(C(=O)OCC(=O)N(CCC#N)c3ccc(F)cc3)nc2n1 | 5.67% |
| Cc1cc(C)nc(NC(=O)Nc2ccccc2C(F)(F)F)n1 | 7.62% |
| Cc1ccnc(NC(=O)CCC(=O)N(CC(=O)NCCc2ccccc2)Cc2cccs2)c1 | 0.75% |
| COC(C)(C)[C@]12CC(O)(C(C)C)ON1[C@H]1CCCCC1N2O (some centres not stated) | -0.99% |
| O=C(Cc1ccccc1)Nc1c(Cl)ccc2nsnc12 | -10.4% |
| Cn1nnnc1SCC(=O)NNC(=O)c1ccc(Br)cc1 | -2.01% |

| SMILES | inhibition |
| --- | --- |
| COc1ccccc1Oc1ccc(N2CC(C(=O)OCC(=O)c3ccc(F)cc3)CC2=O)cc1 (configuration not stated) | -13.1% |
| Cc1nnc(SCC(=O)Nn2cnnc2)s1 | 34.9% (active) |
| Cc1cc(NC(=O)CN2CCC(O)(c3cccc(F)c3)CC2)no1 | -7.88% |
| COc1ccccc1N1N=C(c2cccs2)CC1c1ccccc1 (configuration not stated) | 49.9% (active) |
| O=C(CS(=O)(=O)Cc1ccccc1)Nc1cccnc1 | -7.99% |
| CCOc1ccccc1C1CC(c2ccccc2)Nc2nc(N)nn21 (configuration not stated) | -8.78% |
| CCc1nc2ccc(C(=O)NCc3ccc(OC)cc3)cn2c1N(CC)Cc1cccc(Br)c1 | 6.44% |
| COC(=O)c1ccccc1N=NNc1ccc([N+](=O)[O-])cc1 | 2.92% |
| CC(C)(C)c1ccc(CCC2OCC(CN3CCOCC3)O2)cc1 (configuration not stated) | -4.96% |
| Cc1nn(C)c(C)c1C(C)NC(=O)c1ccc(OC2CCN(Cc3ccccn3)CC2)cc1 (configuration not stated) | -7.27% |
| CCSc1nnc(SCC(=O)NNC(=O)c2ccccc2F)s1 | -9.88% |
| CCC1Sc2ccc(S(=O)(=O)CCC(=O)NCc3cccs3)cc2NC1=O (configuration not stated) | -15.1% |
| CN1CCN(S(=O)(=O)c2cccc(C(=O)N3CCc4ccccc43)c2)CC1 | 2.86% |
| C[C@H]1CN([C@@H](C)CO)C(=O)c2cc(-c3cccc(F)c3)cnc2O[C@@H]1CN(C)S(C)(=O)=O | 21.8% (active) |
| Cc1cccc(NC(=O)c2nc(S(=O)(=O)Cc3ccccc3)ncc2Cl)c1 | 90.3% (active) |
| Cc1ccc(S(=O)(=O)NC(=O)N2CCCN(Cc3ccc(F)cc3)CC2)cc1 | 8.13% |
| COc1ccc(-c2cc(C(F)(F)F)nc(S(C)(=O)=O)n2)cc1OC | 36.7% (active) |
| Cc1ccc(NC(=O)Cn2sc3ccccc3c2=O)cc1 | 22.1% (active) |
| CCOc1ccc(NC(=O)C/C(C)=N/NC(=O)Cc2cccs2)cc1 | -21.5% |
| CC1=C(C(=O)OC2CCCCC2)C(c2cccnc2)n2ncnc2N1 (configuration not stated) | 7.46% |
| O=C(O)c1ccc2c(c1)C(=O)N(c1ccc(/C=C/C(=O)c3ccccc3)cc1)C2=O | 23.8% (active) |
| O=C(Nc1ccccc1)c1nnsc1S(=O)(=O)c1ccc(Cl)cc1 | 56.9% (active) |

| SMILES | inhibition |
| --- | --- |
| CC(=O)N1c2ccccc2N(Cc2ccc([N+](=O)[O-])cc2)C(=O)C1(C)C | -3.82% |
| [O-][n+]1onc2c1CCc1[nH]c(-c3ccccc3)nc1-2 | -6.67% |
| COc1ccc(OC)c(N=Cc2c(O)[nH]c3ccccc23)c1 | 68.3% (active) |
| COc1cc(S(=O)(=O)Nc2ncn[nH]2)ccc1Cl | 3.73% |
| CN(C)CCCO/N=C(\c1ccccc1)c1ccncc1 | -6.88% |
| NC(=O)NC(=O)C(OC(=O)CCNS(=O)(=O)c1ccccc1)c1ccccc1 (configuration not stated) | -7.31% |
| COc1ccc(C(C(=O)NC(C)(C)C)N(C(=O)Cn2nnc3ccccc32)c2ccc(C(C)=O)cc2)cc1O (configuration not stated) | 1.81% |
| O=C1/C(=C/c2cccs2)CCC1C1CCCC1 (configuration not stated) | -6.88% |
| O=C(Nc1ccccc1)C1CC(=O)n2c(nc3ccccc32)N1 (configuration not stated) | -8.18% |
| CC(C)=CCC/C(C)=C/C(=O)O | 3.56% |
| O=C(NNC(=O)C1CCC1)c1ccccc1 | -5.53% |
| O=C(CN1CCCCC1)N1c2ccccc2Sc2ccc(C(F)(F)F)cc21 | 1.57% |
| C[C@H]1CN([C@@H](C)CO)C(=O)c2cc(Br)cnc2O[C@H]1CN(C)S(=O)(=O)c1cccs1 | -2.32% |
| Cc1ncoc1C(=O)N1CCCC(C(=O)c2ccc3c4c(cccc24)CC3)C1 (configuration not stated) | 1.4% |
| O=[N+]([O-])c1ccc(N2CCN(c3ccc(O)cc3)CC2)c(Cl)c1 | -4.55% |
| CC(C)(C)c1nnc(NC(=O)C2c3ccccc3Oc3ccccc32)s1 | 13.8% |
| CN1CCN(/N=C/c2ccc(-c3ccc([N+](=O)[O-])cc3)o2)CC1 | 21.4% (active) |
| O=C(CCN1C(=O)COc2ccccc21)NCCCN1CCN(c2ccc(F)cc2)CC1 | -5.53% |
| Nc1c(-c2cccc(Cl)c2)cnn1-c1cccc([N+](=O)[O-])c1 | -0.26% |
| O=C(c1cccc(-n2cccc2)c1)N1CCN(S(=O)(=O)c2ccc(F)cc2)CC1 | -0.82% |
| CCOC(=O)C1(Cc2cccc(OC)c2)CCN(Cc2csc(C(C)=O)c2)CC1 | -2.05% |
